Assay [1] is described as follows: Wnt pathway potentiators raising nuclear beta-catenin – imaging, WNT3A-conditioned medium, mouse C2C12, NPC library, primary screen (AID 1117326). The following applies: stronger effect = higher value.
The nature of assay [2]: stimulators of insulin release from INS-1E, primary screen, cell-based, 5 mM glucose, NPC library (AID 1117329;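 active = compound raises insulin release from rat beta cells at 5 mM glucose, no numeric limit stated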). The following applies: rat INS-1E insulin secretion, at 10 µM, stronger effect = higher value.
Assay [3] in a line: growth inhibition of GSK3B-pretreated HCT116 cells – cell-based, CellTiter-Glo, 0.2 to 20 µM (AID 1117336;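 active = compounds lowering colon cancer cell viability after pretreatment blocking the GSK3B kinase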). The following applies: HCT116 viability after GSK3B inhibitor, at 20 µM, stronger effect = higher value.
The nature of assay [4]: inhibition of endothelial tube formation, primary screen, imaging, VEGF stimulated, CD31 staining, tube area, NPC library (AID 1117340;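 active = compound that reduces growth-factor-driven endothelial tube area in a mixed cell culture, no cutoff stated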). The following applies: VEGF-stimulated ADSC/ECFC co-culture, at 10 µM, stronger effect = higher value.
Assay [5] is described as follows: GLP1 release stimulators, primary, NCI-H716, NPC library (AID 1117341;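 active = compound raises GLP1 secretion from the human gut endocrine cells, with no numeric limit stated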). The conditions noted are these: NCI-H716 cells, at 10 µM, stronger effect = higher value.
A short description of assay [6]: HCT116 colon cancer cell growth inhibition, primary screen, CellTiter-Glo luminescence, NPC library (AID 1117342;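 active = compounds that lower survival of HCT116 colon cancer cells in the luminescence readout, no numeric limit stated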). The conditions noted are these: at 20 µM (top of the series).
A short description of assay [7]: reduced SW480 viability measured with CellTiter-Glo, NPC library, primary (AID 1117343;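 active = compounds that lower viability of the colon cancer cells in the luminescence readout, with no numeric limit stated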). The following applies: CellTiter-Glo luminescence; at 20 µM (top of the series) unless noted. Background: ATP-based viability assays read luminescence as a measure of living cells.
Assay [8] is described as follows: NPC library primary testing for decreased DLD-1 cell viability via CellTiter-Glo (AID 1117346;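 active = compounds that lower survival of DLD-1 colon cancer cells in the luminescence readout, no cutoff given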). The conditions noted are these: DLD-1 viability, CellTiter-Glo luminescence; at 20 µM (top of the series).
A short description of assay [9]: viability loss with induced miR-34 in A549 – imaging, A549 dox-inducible miR-34, nuclei and caspase counts, primary screen (AID 1347080;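 active = compounds whose cell count with miR-34 switched on is under 0.7 times the count with it off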). The following applies: A549 miR-34 inducible, Hoechst nuclei count, 48 h.
Assay [10] has as its target NAD(+) hydrolase SARM1 (Homo sapiens) (UniProt Q6SZW1). Kind of assay: blocking NAD cleavage by SARM1 SAM-TIR – cell lysate, NAD-Glo luminescence (AID 1508614;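 active = compound whose remaining NAD level is above about 45 nM, limit read from the data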;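 also: higher remaining NAD means stronger inhibition of SARM1 NADase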). The following applies: SAM-TIR HEK293T lysate NADase, at 1 µM, stronger effect = higher value.
Assay [11] in a line: compounds altering circadian rhythm period length – cell-based, LOPAC library, luminescence reporter (AID 2774; call rule not given here;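 also: values are relative to mean of DMSO wells on each plate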). The conditions noted are these: circadian reporter cells, at 7 µM, actives lie on both sides.
A short description of assay [12]: compounds altering viability of human ES cells (AID 493140; call rule not given here;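 also: cells exposed to compounds for four days before counting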). The conditions noted are these: human embryonic stem cell survival screen; stronger effect = higher value.
Assay [13] can be described thus: P. berghei load reduction in hepatocytes – cell-based, HepG2, luciferase luminescence, HepG2 viability, primary screen (AID 624349; in the data active = parasite load remaining mostly below about 12%, no sharp cut-off; inactive = mostly above about 10%;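 also: 100% = mean of DMSO negative control wells on the same plate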). The conditions noted are these: P. berghei liver stage in HepG2, luciferase luminescence, concentration not given here; parasite load remaining: stronger effect = lower value; viability: measured here: HepG2 viability without parasites.
Assay [14] in a line: blockers of cellular phospholipid synthesis – cell-based, LOPAC library, screen 4, primary screen (AID 1347384; call rule not given here). The following applies: animal cells, phospholipid biosynthesis inhibition screen; at 10 µM.
Assay [15] can be described thus: MELAS cybrid and Rieske KO viability enhancers – cell-based, MELAS cybrids, Rieske KO mouse fibroblasts, CellTiter-Glo, primary screen (AID 1508586;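 active = mean z-score across replicates of 1.96 or higher in either the MELAS or the Rieske mutant cell line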;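 also: z relative to plate mean and SD of compound and empty wells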). The conditions noted are these: low glucose.
Assay [16] in a line: galactose survival enhancers in mitochondrial complex I cybrids – cell-based, galactose medium, ATP luminescence, primary screen (AID 1645843;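 active = z-score of at least 1.8 in each of two replicates, scored against plate mean and spread of sample wells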;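 also: positive z means more ATP and so rescue of galactose-driven cybrid death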). The conditions noted are these: complex I mutant cybrid cells, 72 h, stronger effect = higher value.
Where [17] appears, read: stronger effect = lower value, cell number ratio, induced over uninduced.
Setting [18] is: measured here: relative caspase fold change +Dox/-Dox.
Setting [19] is: measured here: total cells with miR-34 induction, stronger effect = lower value.
The mark [20] stands for this setting: measured here: total cells without miR-34 induction.

Structures are written as SMILES. Values joined by “and” are separate entries in the source; they are usually repeats but may differ in a detail not shown here. Identical values can stand only once. Active and inactive are the calls of the source. Rule as the data show it, unless noted: active = nuclear beta-catenin stimulation mostly above about 4.2% (no sharp cut-off); inactive = mostly below about 10%.

NAD(+) hydrolase SARM1 (Homo sapiens), sequence (Q6SZW1 whole entry, looked up): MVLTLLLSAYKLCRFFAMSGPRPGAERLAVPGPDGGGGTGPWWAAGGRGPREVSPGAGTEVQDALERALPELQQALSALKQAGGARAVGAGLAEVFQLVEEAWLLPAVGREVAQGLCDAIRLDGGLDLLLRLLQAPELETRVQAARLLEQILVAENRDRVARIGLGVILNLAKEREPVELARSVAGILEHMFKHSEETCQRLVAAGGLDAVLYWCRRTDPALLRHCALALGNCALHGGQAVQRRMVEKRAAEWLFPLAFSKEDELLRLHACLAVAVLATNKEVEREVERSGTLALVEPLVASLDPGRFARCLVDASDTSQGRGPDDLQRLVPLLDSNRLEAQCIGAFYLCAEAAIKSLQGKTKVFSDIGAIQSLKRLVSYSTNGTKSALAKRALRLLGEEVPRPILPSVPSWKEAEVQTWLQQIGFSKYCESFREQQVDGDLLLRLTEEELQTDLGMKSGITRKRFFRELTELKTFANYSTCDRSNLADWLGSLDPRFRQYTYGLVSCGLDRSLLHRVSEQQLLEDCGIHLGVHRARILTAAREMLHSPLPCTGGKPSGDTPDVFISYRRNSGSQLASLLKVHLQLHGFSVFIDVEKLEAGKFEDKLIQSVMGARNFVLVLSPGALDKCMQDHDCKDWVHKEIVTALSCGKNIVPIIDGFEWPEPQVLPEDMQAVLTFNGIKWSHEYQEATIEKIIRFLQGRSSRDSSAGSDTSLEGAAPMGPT

Turning to `OCc1ccccn1`, the nuclear beta-catenin stimulation in assay [1] (at 10 µM) was -1% (inactive); in assay [1] (stimulation, at 2 µM), 0.3%. In assay [2], the insulin secretion stimulation is 0% (inactive). In [3], the viability decrease is 4.8% (inactive). In [4], the tube area decrease is -15.2% (inactive). Also, the GLP1 secretion stimulation in assay [5] is -2.9% (inactive). The inhibition of viability in assay [6] was -23.7% (inactive). The figures for the viability decrease (inhibition) in assay [7] and in assay [8] were 30.6% (active) and -10.2% (inactive), respectively. In addition, the fold change in [9] (setting [17]) is 0.898 (inactive); in [9] (setting [18]), 0.701. For the same compound, the values for the cell count in assay [9] (setting [19]) and in assay [9] (setting [20]) were 8220 and 9160, respectively. Besides, in [10], the remaining NAD was 10 nM (inactive).
Take `O=C(O)c1ccc[n+]([O-])c1`: the nuclear beta-catenin stimulation is -0.8% (inactive) in assay [1] (at 10 µM) and 2% in assay [1] (stimulation, at 2 µM). In assay [2], the insulin secretion stimulation was -0.6% (inactive). For the same compound, the viability decrease in assay [3] was -4.35% (inactive). The tube area decrease in assay [4] is 11.3% (active). Further, the GLP1 secretion stimulation in [5] was 0% (inactive). The inhibition of viability in assay [6] was -1.7% (inactive). Further, the results for the viability decrease (inhibition) in assay [7] and in [8] were 14.2% (inactive) and -2.85% (inactive), respectively. The values for the fold change in assay [9] (setting [17]) and in [9] (setting [18]) were 0.936 (inactive) and 0.969, respectively. In addition, the cell count came to 8660 in assay [9] (setting [19]) and 9250 in [9] (setting [20]). The remaining NAD in [10] was 10 nM (inactive).
As for `O=C(NCCCN1CCOCC1)c1ccc(Cl)cc1`, the nuclear beta-catenin stimulation in assay [1] (at 10 µM) is 0.6% (inactive); in [1] (stimulation, at 2 µM) it was 1%. Also, the insulin secretion stimulation in [2] is 1.5% (inactive). Further, in [3], the viability decrease was 1.5% (inactive). For the same compound, the tube area decrease in assay [4] is 12.7% (inactive). In addition, the GLP1 secretion stimulation in assay [5] is -0.3% (inactive). Moreover, the inhibition of viability in assay [6] was 0% (inactive). Moreover, the results for the viability decrease (inhibition) in assay [7] and in [8] were 18.6% (inactive) and 1.05% (inactive), respectively. The remaining NAD in assay [10] is 10 nM (inactive).
Take `Cc1cc(CC(C)CC(C)(C)C)n(O)c(=O)c1` (stereo not given): the nuclear beta-catenin stimulation was 43.5% (active) in assay [1] (at 10 µM) and 50.6% in assay [1] (stimulation, at 2 µM). In [2], the insulin secretion stimulation was 2.2% (inactive). In addition, the viability decrease in assay [3] was 94.2% (active). In addition, the tube area decrease in assay [4] was 107% (active). Besides, in assay [5], the GLP1 secretion stimulation was -0.7% (inactive). Also, in [6], the inhibition of viability was 67.2% (active). Moreover, the viability decrease (inhibition) was 95.7% (active) in assay [7] and 91.5% (active) in assay [8]. For the same compound, the remaining NAD in assay [10] was 10 nM (inactive).
What is called viability is a per cent measure of how many cells are alive, often set against a control. Turning to `O=C1NCN(c2ccccc2)C12CCN(CCCC(c1ccc(F)cc1)c1ccc(F)cc1)CC2`, the period change in assay [11] is -0.085 h (inactive). Also, in assay [12], the survival is 0.417 (inactive). Also, in [13], the parasite load remaining is 45.3% (inactive) and 31.6% (inactive). Further, the viability in [13] is 89.8% and 100%. Further, the nuclear beta-catenin stimulation in assay [1] (at 10 µM) was 31.6% (inactive); in assay [1] (stimulation, at 2 µM), 2.1%. In assay [2], the insulin secretion stimulation is 2.5% (inactive). Also, in [3], the viability decrease is 99.7% (active). Besides, the tube area decrease in [4] is 109% (active). Moreover, the GLP1 secretion stimulation in assay [5] was -0.5% (inactive). In addition, in assay [6], the inhibition of viability is 99.6% (active). The viability decrease (inhibition) in [7] is 103% (active); in assay [8], 102% (active). Also, the compound was classed as inactive in [14]. The z-score in assay [15] (MELAS cybrid survival, CellTiter-Glo 48 h, stronger effect = higher value) is -1.7 (inactive) and 0.321 (inactive); in assay [15] (Rieske KO mouse fibroblast survival, CellTiter-Glo 72 h), 0.391 and -0.284; in assay [16], -0.995 (inactive) and -1.48 (inactive).

For the origin of these results see PubChem BioAssay.
